From PubChem BioAssay (NCI)
The panel holds about 83,000 compounds, 20% with a hit somewhere; the sample as a whole holds those more often.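 In brief: 96-well plates, 48 h treatment, single concentration, percent growth endpoint.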 A number with no mark means an inactive call. Active and inactive are the calls of the source. Rule for the calls: active = growth percent below 10; inactive = the rest.

Test system: HL-60(TB) leukemia
Assay: NCI-60 one-dose screen, 48 h (100 = growth as untreated, 0 = no growth, -100 = all killed)
Settings: 10 µM unless noted

Going from `COc1c(N2CC3CCCNC3C2)c(F)cc2c(=O)c(C(=O)N/N=C/c3ccc4c(c3)OCO4)cn(C3CC3)c12` (stereo unspecified) to `CCN1CCN(c2ccc(NC(=O)Nc3ccc4c(ccn4-c4ccnc(C(=O)NC)c4)c3)cc2C(F)(F)F)CC1`, the growth rises from 75.8% to 96.6%.

Compared with `CCCC(=O)NC(c1cccnc1)c1cc(Cl)c2cccnc2c1O` (stereo unspecified), `Clc1ccc(-c2cn3cc(Cc4ccc(Cl)c(Cl)c4)sc3n2)cc1` is higher in growth: 34.1% for the first, 80.3% for the second.

Molecule `CC1=Cc2ccccc2OC12C=Cc1ccccc1O2` (stereo unspecified) has a growth of 106%.

In the case of `COc1cc(/C=C/C(=O)c2cc(OC)c(OC)c(OC)c2)ccc1OCc1ccccc1`, the growth was -9.27% (active).
